A short description of assay [1]: qHTS assay to identify small molecule antagonists of the thyroid receptor (TR) signaling pathway - cell viability counter screen (AID 743064). Note: nearly all actives have a fitted effect of over 50% in size. Note: potency is the fitted concentration of half-maximal effect. In outline:
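GH3.TRE-Luc cells, 4 h pre-plating; cpd + T3 1 nM final; 37 °C 23.5 h; CellTiter-Fluor 30 min; fluorescence read.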

The target in assay [2] is Estrogen receptor (Homo sapiens) (UniProt P03372). In words: qHTS assay to identify small molecule antagonists of the estrogen receptor alpha (ER-alpha) signaling pathway (AID 743069; active = well fitted curve in the direction sought with a large enough effect in the signal ratio in the repeat runs, not every such curve was filed as active; the % refers to the signal ratio). The gist of the method: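 ER-alpha-UAS-bla GripTite HEK293 line; 2% charcoal-stripped FBS overnight; plated, 4 hr 37C/5% CO2; cpd in DMSO + 17beta-estradiol, 18 hr 37C; LiveBLAzer B/G FRET substrate 2 hr RT; fluorescence intensity.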
A general note: qHTS replaces the single test concentration by a dilution series.

Assay [3] shares this target. In words: qHTS assay to identify small molecule agonists of the estrogen receptor alpha (ER-alpha) signaling pathway (AID 743075; calls by dose curve;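 note: HEK293 GripTite cells with ER-alpha and UAS-driven beta-lactamase reporter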).
Assay [4] has the same target. As to the kind of experiment: qHTS assay to identify small molecule agonists of the estrogen receptor alpha (ER-alpha) signaling pathway using the BG1 cell line (AID 743079). Note: nearly all actives have a fitted effect of over 20% in size. Note: potency is the fitted concentration of half-maximal effect.
The nature of assay [5]: qHTS assay to identify small molecule antagonists of the estrogen receptor alpha (ER-alpha) signaling pathway using the BG1 cell line (AID 743080; calls by dose curve;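 note: BG1 cells stimulated with 17beta-estradiol alongside compound; series mostly up to about 70 µM; nearly all actives have a fitted effect of over 25% in size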). In outline: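 BG1-Luc-4E2 cells (endogenous full-length ER-alpha, 4xERE luciferase) hormone-starved 5 days in charcoal-stripped FBS, plated 4,000/well for 24 h, then compound plus 17beta-estradiol for 21.5 h at 37 C; ONE-Glo luminescence read.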

Assay [6] can be described thus: qHTS assay to identify small molecule antagonists of the estrogen receptor alpha (ER-alpha) signaling pathway using the BG1 cell line - cell viability counter screen (AID 743081).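 Note: compound given together with 17beta-estradiol as the ER stimulus; nearly all actives have a fitted effect of over 45% in size.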 Note: potency is the fitted concentration of half-maximal effect.
Another assay deals with Aromatase (Homo sapiens) (UniProt P11511). In words: qHTS assay to identify aromatase inhibitors (AID 743083). Note: nearly all actives have a fitted effect of over 55% in size. Note: potency is the fitted concentration of half-maximal effect.
Assay [7] can be described thus: qHTS assay to identify aromatase inhibitors - cell viability counter screen (AID 743084).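 Note: cells stimulated with testosterone during compound exposure; nearly all actives have a fitted effect of over 55% in size.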 Note: potency is the fitted concentration of half-maximal effect.
Assay [8] concerns the target Aryl hydrocarbon receptor (Homo sapiens) (UniProt P35869). As to the kind of experiment: qHTS assay to identify small molecule that activate the aryl hydrocarbon receptor (AhR) signaling pathway (AID 743085).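 Note: HG2L7.5c1 human HepG2 liver cells with stably integrated DRE-driven firefly reporter; series mostly up to about 70 µM; nearly all actives have a fitted effect of over 15% in size.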 The gist of the method: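 Luminescence read-out: ONE-Glo reagent, 30 min at room temperature, in HG2L7.5c1 HepG2 reporter cells treated 24 h at 37C. Viability was measured beforehand by CellTiter-Fluor fluorescence after 30 min at 37C.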

A short description of assay [9]: qHTS assay to identify small molecule that activate the aryl hydrocarbon receptor (AhR) signaling pathway - cell viability counter screen (AID 743086). Note: nearly all actives have a fitted effect of over 45% in size. Note: potency is the fitted concentration of half-maximal effect. In outline: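 Cytotoxicity counter screen: CellTiter-Fluor signal (30 min, 37 C) in 4000 HepG2 cells/well carrying the DRE-luciferase reporter, following 24 h compound exposure at 37 C.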
In assay [10] the target is Peroxisome proliferator-activated receptor gamma (Homo sapiens) (UniProt P37231). As to the kind of experiment: qHTS assay to identify small molecule agonists of the peroxisome proliferator-activated receptor gamma (PPARg) signaling pathway (AID 743094; active = well fitted activation curve with a large enough effect in the signal ratio in the repeat runs, not every such curve was filed as active; the % refers to the signal ratio). In outline:
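GeneBLAzer PPARg UAS-bla HEK293H cells were plated, rested 5 h, then exposed to compounds for 17 h at 37C. Beta-lactamase activity was read by LiveBLAzer B/G FRET substrate fluorescence after 1 h at room temperature.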

Assay [11] in a line: qHTS assay to identify small molecule antagonists of the peroxisome proliferator-activated receptor gamma (PPARg) signaling pathway - cell viability counter screen (AID 743194). Note: nearly all actives have a fitted effect of over 55% in size. In outline: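 Viability was measured as CellTiter-Glo luminescence in GeneBLAzer PPARg UAS-bla HEK293H cells. These cells had been exposed 17 h at 37 C to compounds together with rosiglitazone at 50 nM final, with the beta-lactamase readout taken in the same wells.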

Assay [12] is described as follows: qHTS assay for small molecule agonists of the antioxidant response element (ARE) signaling pathway (AID 743202; active = well fitted activation curve with a large enough effect in the signal ratio in the repeat runs, not every such curve was filed as active; the % refers to the signal ratio). In outline: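 Quantitative high-throughput format in HepG2 cells bearing an integrated ARE-beta-lactamase reporter. Compound exposure lasted 16 h at 37 C, and fluorescence was read 2 h after adding LiveBLAzer B/G substrate at room temperature.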
The nature of assay [13]: qHTS assay for small molecule agonists of the antioxidant response element (ARE) signaling pathway - cell viability counter screen (AID 743203; calls by dose curve; note: nearly all actives have a fitted effect of over 55% in size). The gist of the method:
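ARE-bla HepG2 cells were plated, rested 5 h at 37C/5% CO2, then exposed to compounds in DMSO for 16 h. Viability was read as CellTiter-Glo luminescence after 30 min at room temperature, in the same wells as the ARE screen.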

The nature of assay [14]: qHTS assay for small molecule activators of the heat shock response signaling pathway - cell viability counter screen (AID 743209). Note: nearly all actives have a fitted effect of over 50% in size. In outline:
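HSE-bla HeLa cells plated overnight, then exposed to Tox21 compounds (23 nL in DMSO) for 5 h at 37 C. After the bla reporter read, CellTiter-Glo was added in the same wells and luminescence read after 30 min at room temperature.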

A short description of assay [15]: qHTS assay for small molecule activators of the heat shock response signaling pathway (AID 743210; active = well fitted activation curve with a large enough effect in the signal ratio in the repeat runs, with a control signal flat, not every such curve was filed as active; the % refers to the signal ratio;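 note: HeLa cells with beta-lactamase reporter driven by heat shock elements; series mostly up to about 63 µM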). The gist of the method:
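HeLa HSE-bla cells, overnight plating; cpd in DMSO 5 h, 37 C; LiveBLAzer B/G FRET substrate 2.5 h RT; fluorescence intensity read.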

A short description of assay [16]: qHTS assay to identify small molecule antagonists of the estrogen receptor alpha (ER-alpha) signaling pathway - cell viability counter screen (AID 743074; calls by dose curve;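 note: HEK293 cells carrying ER-alpha-UAS-bla reporter stimulated with 17beta-estradiol; nearly all actives have a fitted effect of over 45% in size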).
In assay [17] the target is Peroxisome proliferator-activated receptor gamma (Homo sapiens) (UniProt P37231). As to the kind of experiment: qHTS assay to identify small molecule antagonists of the peroxisome proliferator-activated receptor gamma (PPARg) signaling pathway (AID 743191; calls by dose curve; note: series mostly up to about 63 µM; nearly all actives have a fitted effect of over 30% in size). In outline: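 Beta-lactamase reporter under UAS control in HEK293H PPARg-bla cells; compound treatment 17 h at 37C. Read-out: fluorescence intensity after 1 h room-temperature incubation with LiveBLAzer B/G FRET substrate.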

Assay [18] is described as follows: qHTS assay to identify small molecule antagonists of the thyroid receptor (TR) signaling pathway (AID 743065). Note: nearly all actives have a fitted effect of over 55% in size. Note: potency is the fitted concentration of half-maximal effect. In outline:
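Antagonism measured as loss of luciferase signal in GH3 cells stably carrying a TRE-luciferase reporter, co-treated with compound and T3 (1 nM final) for 23.5 h at 37 C. Viability was read in the same well by CellTiter-Fluor.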

For assay [19], the system named is thyroid hormone receptor (rat, GH3 cells). In words: qHTS assay to identify small molecule agonists of the thyroid receptor (TR) signaling pathway (AID 743066; calls by dose curve).

Inconclusive results are not listed. Values without a mark were called inactive. Calls of active or inactive are those of the source. Unless noted, calls come from the whole dose curve; as a rule, active = well fitted curve in the direction sought with a large enough effect in the repeat runs; inconclusive = weak or mixed curves; inactive = no such curve, though single readings can be large; an effect the other way counts as inactive or inconclusive.

Sequence of Peroxisome proliferator-activated receptor gamma (Homo sapiens) (P37231 whole entry, looked up): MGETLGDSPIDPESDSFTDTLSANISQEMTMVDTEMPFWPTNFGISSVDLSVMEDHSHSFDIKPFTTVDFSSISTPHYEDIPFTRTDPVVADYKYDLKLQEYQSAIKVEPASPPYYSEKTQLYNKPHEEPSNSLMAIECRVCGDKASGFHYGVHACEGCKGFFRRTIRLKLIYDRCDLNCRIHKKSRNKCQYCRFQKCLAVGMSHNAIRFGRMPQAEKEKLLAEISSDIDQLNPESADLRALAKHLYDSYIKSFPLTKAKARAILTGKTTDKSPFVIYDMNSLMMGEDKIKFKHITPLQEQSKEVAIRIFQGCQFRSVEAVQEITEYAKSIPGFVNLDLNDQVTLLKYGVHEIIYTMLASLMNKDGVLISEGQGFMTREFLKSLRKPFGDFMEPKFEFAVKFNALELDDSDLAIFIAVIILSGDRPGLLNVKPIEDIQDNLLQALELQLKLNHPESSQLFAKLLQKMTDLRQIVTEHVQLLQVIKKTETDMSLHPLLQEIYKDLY
Sequence of Estrogen receptor (Homo sapiens) (P03372 whole entry, looked up): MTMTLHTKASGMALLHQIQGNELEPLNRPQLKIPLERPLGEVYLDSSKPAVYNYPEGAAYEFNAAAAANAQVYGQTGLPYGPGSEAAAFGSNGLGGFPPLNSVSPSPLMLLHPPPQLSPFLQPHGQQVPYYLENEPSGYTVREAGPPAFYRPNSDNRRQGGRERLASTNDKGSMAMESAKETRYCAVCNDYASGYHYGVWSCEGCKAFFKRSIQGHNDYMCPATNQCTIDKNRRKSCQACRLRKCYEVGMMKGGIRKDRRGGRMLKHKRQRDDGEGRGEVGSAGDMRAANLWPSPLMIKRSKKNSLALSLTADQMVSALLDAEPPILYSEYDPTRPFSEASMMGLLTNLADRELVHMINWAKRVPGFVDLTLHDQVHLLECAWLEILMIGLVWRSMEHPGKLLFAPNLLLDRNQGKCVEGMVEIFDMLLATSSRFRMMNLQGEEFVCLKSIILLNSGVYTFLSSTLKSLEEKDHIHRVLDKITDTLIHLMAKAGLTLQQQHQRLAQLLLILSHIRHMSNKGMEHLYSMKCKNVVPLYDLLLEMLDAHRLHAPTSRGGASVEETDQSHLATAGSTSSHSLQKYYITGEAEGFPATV
Sequence of Aromatase (Homo sapiens) (P11511 whole entry, looked up): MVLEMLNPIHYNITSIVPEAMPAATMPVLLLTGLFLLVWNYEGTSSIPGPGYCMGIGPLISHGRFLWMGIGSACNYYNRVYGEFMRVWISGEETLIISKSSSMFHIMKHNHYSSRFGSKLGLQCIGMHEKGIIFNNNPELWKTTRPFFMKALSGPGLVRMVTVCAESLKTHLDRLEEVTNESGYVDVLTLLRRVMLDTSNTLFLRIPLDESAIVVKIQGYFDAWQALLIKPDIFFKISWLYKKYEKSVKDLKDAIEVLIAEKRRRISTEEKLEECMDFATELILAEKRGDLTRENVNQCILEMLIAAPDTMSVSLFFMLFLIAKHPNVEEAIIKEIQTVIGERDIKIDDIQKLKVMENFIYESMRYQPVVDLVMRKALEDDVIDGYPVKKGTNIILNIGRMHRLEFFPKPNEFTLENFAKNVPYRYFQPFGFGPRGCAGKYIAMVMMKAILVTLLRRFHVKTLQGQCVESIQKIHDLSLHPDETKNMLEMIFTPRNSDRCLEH
Sequence of Aryl hydrocarbon receptor (Homo sapiens) (P35869 whole entry, looked up): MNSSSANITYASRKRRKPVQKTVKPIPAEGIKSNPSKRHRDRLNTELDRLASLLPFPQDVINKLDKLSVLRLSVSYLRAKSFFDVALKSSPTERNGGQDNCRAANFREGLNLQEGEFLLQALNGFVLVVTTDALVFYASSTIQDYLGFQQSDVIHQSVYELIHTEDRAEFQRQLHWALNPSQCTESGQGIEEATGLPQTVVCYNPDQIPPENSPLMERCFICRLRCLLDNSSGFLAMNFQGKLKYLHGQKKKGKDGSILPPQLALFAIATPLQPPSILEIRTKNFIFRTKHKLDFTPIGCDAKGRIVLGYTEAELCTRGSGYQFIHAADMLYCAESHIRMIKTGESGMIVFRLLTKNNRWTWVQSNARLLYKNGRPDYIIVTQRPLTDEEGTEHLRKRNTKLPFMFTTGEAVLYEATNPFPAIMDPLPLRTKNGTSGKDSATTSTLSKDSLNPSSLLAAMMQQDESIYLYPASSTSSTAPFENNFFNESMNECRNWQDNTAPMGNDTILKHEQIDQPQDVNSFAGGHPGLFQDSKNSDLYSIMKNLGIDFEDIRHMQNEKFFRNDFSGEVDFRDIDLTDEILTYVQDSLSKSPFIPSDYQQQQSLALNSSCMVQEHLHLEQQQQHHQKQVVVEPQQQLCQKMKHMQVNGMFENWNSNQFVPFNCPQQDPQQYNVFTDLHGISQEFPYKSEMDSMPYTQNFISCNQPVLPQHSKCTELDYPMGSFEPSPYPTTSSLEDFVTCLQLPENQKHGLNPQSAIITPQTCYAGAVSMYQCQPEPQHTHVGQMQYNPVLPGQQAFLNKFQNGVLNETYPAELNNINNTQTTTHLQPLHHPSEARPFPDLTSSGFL

As for `CC(C)OC(=O)c1ccccc1C(=O)OC(C)C`, the Potency entry in assay [1], in assay [2], in assay [3], in assay [4], in [5] and in assay [6] was “inactive” in each case. The Potency result (with Aromatase (Homo sapiens); in [7]; in [8]; in [9]; in assay [11]; in assay [12]) was “inactive” each time. In addition, the Potency result in assay [13], in assay [14] and in assay [15] was “inactive” in each case. Moreover, the compound was classed as inactive in [10].
`FC(F)(F)C(F)(F)C(F)(F)C(F)(F)CCI`: the Potency entry (in assay [1]; in assay [2]; in assay [16]; in assay [3]; in assay [6]; with Aromatase (Homo sapiens)) was “inactive” in each case. The Potency entry in assay [7], in assay [8], in [9], in assay [17], in [11] and in assay [12] was “inactive” each time. The Potency entry in [13] and in assay [14] was “inactive” throughout. Moreover, the Potency in assay [4] is 27.9 µM (active).
As to `CC(C)(C(=O)c1cccnc1)c1cccnc1`, the Potency result in assay [1], in assay [2], in assay [16], in [3], in [4] and in assay [5] was “inactive” each time. The Potency result (in assay [6]; with Aromatase (Homo sapiens); in assay [7]; in assay [8]; in assay [9]; in [17]) was “inactive” in each case. For the same compound, the Potency result in assay [11], in [12], in [13] and in assay [14] was “inactive” in each case. The compound was classed as inactive in [10].
Consider `CCN(Cc1cccc(S(=O)(=O)O)c1)c1ccc(C(=C2C=CC(=[N+](CC)Cc3cccc(S(=O)(=O)O)c3)C=C2)c2ccc(O)cc2S(=O)(=O)[O-])cc1`, for which the Potency in [1] is 37.1 µM (active); in [6] it was 33.1 µM (active); with Aromatase (Homo sapiens) it was 18.6 µM (active); in assay [7] it was 29.5 µM (active); in assay [9], 16.6 µM (active). Also, the Potency result in assay [2], in assay [3], in assay [8], in assay [11], in assay [12] and in assay [15] was “inactive” throughout. Moreover, the compound was classed as inactive in assay [10].
For `CCCCCCCCCCCC(=O)OCC(O)CO` (configuration not stated), the Potency result in [18], in assay [19], in [2], in [16], in assay [3] and in [4] was “inactive” in each case. Also, the Potency entry (in [5]; in assay [6]; in the assay with Aromatase (Homo sapiens); in assay [7]; in assay [8]; in assay [9]) was “inactive” each time. Moreover, the Potency result in [11] and in assay [13] was “inactive” in each case.
In the case of `CC(C)CC(O)CC(C)C`, the Potency result in assay [18], in [19], in assay [2], in assay [16], in assay [3] and in assay [4] was “inactive” in each case. Besides, the Potency result (in [5]; in [6]; with Aromatase (Homo sapiens); in assay [7]; in [8]; in [9]) was “inactive” throughout. For the same compound, the Potency result in [11], in assay [13], in assay [14] and in [15] was “inactive” throughout. Further, the compound was classed as inactive in [10].
On to `CC12CC3CC(C)(C1)CC(N)(C3)C2`, for which the Potency in assay [1] and in assay [18] was 29.8 µM (active) in each case. In addition, the Potency result (in assay [2]; in [3]; in assay [4]; in assay [6]; with Aromatase (Homo sapiens); in [7]) was “inactive” each time. The Potency entry in [8], in [9], in assay [17], in [11], in [12] and in assay [13] was “inactive” throughout. For the same compound, the Potency result in [14] is “inactive”. Further, the result in assay [10] was inactive.
On to `CCOC(=O)C(C)O` (configuration not stated), for which the Potency entry in assay [1], in [2], in [16], in assay [3], in [4] and in [5] was “inactive” each time. The Potency result (with Aromatase (Homo sapiens); in assay [7]; in assay [8]; in assay [9]; in assay [11]; in [13]) was “inactive” each time. For the same compound, the Potency entry in assay [14] and in assay [15] was “inactive” in each case.
On to `O=C(Oc1ccccc1)c1ccc2ccccc2c1O`, for which the Potency entry in assay [1], in [19], in [2], in assay [16], in assay [3] and in [6] was “inactive” throughout. Moreover, the Potency result (in the assay with Aromatase (Homo sapiens); in assay [7]; in [8]; in assay [9]; in assay [17]; in assay [12]) was “inactive” each time. Also, the Potency result in [13], in assay [14] and in assay [15] was “inactive” in each case. For the same compound, the compound was called inactive in assay [10].

Source of the values: PubChem BioAssay (Tox21).
